Hit rate of the full screen: of about 48,000 compounds, about 13,000 (27%) showed an effect of 50% or more. Some of the results follow.
Tested on: Wolbachia pipientis
Assay: Anti-Wolbachia Cell-Based Screen
Format: functional
Design: scale not given: in the data most compounds retested in dose-response had high values
Details: 5 µM

Row | SMILES | Percent Effect
1 | Cc1cc(CC(=O)NCC(O)COc2ccc(F)c(F)c2)no1 (stereo unspecified) | -5.317%
2 | CN(Cc1cc2c(cc1OC(F)F)OCO2)Cc1nccn1C | -0.8901%
3 | CC(C)CN1C[C@H](COCc2ccccc2)Oc2ncccc2C1=O | 89.35%
4 | c1cnnc(NCC2CN(CC3CCOCC3)CCO2)c1 (stereo unspecified) | 103%
5 | Cc1cc2c(=O)n3c(nc2s1)CCN(Cc1cnc(C)n1C)CC3.Cl | 108.4%
6 | NCc1cccc(-c2cccnc2C(=O)NCCN2CCOCC2)c1 | 178.8%
7 | COC(=O)c1ccc(-c2noc(CN(CCO)Cc3cccs3)n2)cc1 | 109.2%
8 | Cc1ccc(-c2csc(-c3cccc(C(=O)O)c3)n2)cc1 | -9.33%
9 | Cc1ccsc1CNC(=O)NC1CCCc2c1cnn2CCO (stereo unspecified) | 0.2453%
10 | O=C(NCCc1ccncc1)[C@H]1C[C@@H]2CCN(c3nncs3)C[C@H]2O1 | 96.02%
11 | CN(C)c1cnnc(N2CCN(C(=O)Cc3ccccc3)CC2)c1 | 6.121%
12 | O=C(c1cnccn1)N1CCC2(CCN(Cc3ccsc3)CC2)CC1 | 105.9%
13 | COCC(=O)N[C@@H]1CN(Cc2c[nH]nc2-c2cccs2)C[C@H]1O | 113.8%
14 | CNC(=O)NC(=O)CN1CCC(c2c[nH]c3ccc(OC)cc23)CC1 | -6.098%
15 | CN(C)C(=O)[C@H]1C[C@@H]2CN(C(=O)NCC3CCCCC3)C[C@H]1O2 | -9.234%
16 | Cc1cnc2c(C(=O)N(C)Cc3cc(C4CC4)[nH]n3)cnn2c1 | 88.43%
17 | CC(C)Cc1cc(C(=O)NCC(c2ccc(F)cc2)N(C)C)n(C)n1 (stereo unspecified) | -14.68%
18 | CN(CCCc1cc(-c2ccc(F)cc2)n(C)n1)CC(N)=O | 124.4%
19 | COc1ccc2nc(C3CC3)cc(C(=O)NCc3ncnn3C)c2c1 | -9.156%
20 | O=C(Cc1ccn[nH]1)Nc1cncc(Br)c1O | -6.696%
21 | COCCn1cc2c(n1)C(CNCc1ccco1)OCC2.O=C(O)C(F)(F)F.O=C(O)C(F)(F)F (stereo unspecified) | 3.436%
22 | CN(Cc1cccnc1)C1CC2(CCN(C(=O)c3cnccn3)CC2)C1 | -5.762%
23 | CNC(=O)[C@@H]1[C@@H](c2ccccc2)CN2CCN(Cc3cccs3)C[C@H]12 | 88.53%

Row | SMILES | Percent Effect
24 | COCCN(Cc1ccccc1)C(=O)c1csc(-c2nnc[nH]2)n1 | 98.7%
25 | CC(=O)c1cnc(NCCc2csc(-c3cnccn3)n2)nc1C | -3.465%
26 | O=C(c1coc(-c2ccccc2)n1)N1CCCCC1 | -26.2%
27 | Cc1ccc(-c2nc(CNC(C)CCO)[nH]c2-c2ccccn2)cc1 (stereo unspecified) | 0.0278%
28 | CCCC(=O)N(C)c1cccc2ncccc12 | -4.906%
29 | CN1CCC(Cc2noc(-c3cn(Cc4ccccc4Cl)nn3)n2)CC1 | 21.53%
30 | Cc1nc(CN(C)C2CCN(CCc3ccccn3)C2)no1 (stereo unspecified) | 113.1%
31 | Cc1c(NC(C)C(C)C)cccc1C(=O)NCc1nccn1C (stereo unspecified) | -7.954%
32 | O=C1[C@H]2CN(c3ncc(F)cn3)C[C@H]2CN1CC1CC1 | 15.28%
33 | Cc1ccc(NC2CCN(C(=O)COC3CCCCC3)CC2)nn1 | 112.2%
34 | OC1CCN(c2ccc(CNc3nc4ccccc4o3)cc2F)CC1 | -1.066%
35 | O=C(Cc1csc(-c2ccccc2F)n1)NCc1cccc(C(=O)O)c1 | 94.98%
36 | COCC1CN(Cc2ccc(C)s2)Cc2nnn(C)c21.O=C(O)C(F)(F)F (stereo unspecified) | 106%
37 | Cc1ccc(C(=O)N2CCN3C[C@H](Oc4cncnc4)C[C@H]3C2)cn1 | -3.915%
38 | COc1ccc(Br)cc1Cn1nc(C(N)=O)ccc1=O | 5.156%
39 | Cn1ccc(C(=O)NC2CCC23CCN(CC2CCOCC2)CC3)c1.O=C(O)C(F)(F)F (stereo unspecified) | 102.1%
40 | CCn1ccnc1CNc1nccc(-c2cn(C)nc2C)n1 | -3.456%
41 | CC(C)C(=O)Nc1ccc(Sc2nncn2C)c(Cl)c1 | 7.85%
42 | CNc1cc(N2CCC(O)(CNC(=O)c3ccc(C)nc3)C2)ncn1 (stereo unspecified) | 87.58%
43 | COc1ccc(F)cc1C(=O)N1CCC2(CCC(=O)N(C(C)C)C2)CC1 | -13.7%
44 | C[C@@H]1C[C@H]2CN(C(=O)c3cccc4c3OCCO4)C[C@H]2O1 | -11.28%
45 | CC(C)(C)c1nccc(N2CCN(C3CCS(=O)(=O)C3)CC2)n1 (stereo unspecified) | -14.65%
46 | CCOCC(=O)N1C[C@@H](O)[C@H](NC(C)=O)C1 | 181%

Row | SMILES | Percent Effect
47 | Oc1ccccc1N1CCN(c2ncnc3sc4c(c23)CCNC4)CC1 | -35.6%
48 | COC1CCCN(C(=O)c2sc(CC(C)C)nc2C)C1 (stereo unspecified) | -1.564%
49 | Cn1cc(CN2CCCCC2c2ccc(-c3cccc(F)c3)nc2)cn1 (stereo unspecified) | 28.65%
50 | O=C(C1CCCCO1)N1CCc2ncnc(NCCO)c2CC1 (stereo unspecified) | -13.54%
51 | COc1ccc(CN2CCC3(CC2)C(C(=O)O)CC(=O)N3C)cc1Cl (stereo unspecified) | 2.306%
52 | CCc1nc(CNCC2CCCN2c2cccnn2)no1 (stereo unspecified) | 94.84%
53 | CC(C)(CO)Nc1cc(-c2ccccc2)ncn1 | 83.59%
54 | Cc1ccc2c(c1)CN(C(=O)c1ccccc1F)C(CN(C)C)CO2.Cl (stereo unspecified) | -8.172%
55 | CCc1noc(C)c1C(=O)NCc1ccccn1 | -15.45%
56 | Cc1nc(C2CCCN2C(=O)CCCOc2cccc(F)c2)no1 (stereo unspecified) | -14%
57 | CNCc1n[nH]c(=O)n1CC1CCCCC1 | 9.971%
58 | CC(C)OCCN1CCN(C(=O)c2cccc(CC#N)c2)CC1 | 4.967%
59 | CC(C)[C@@H]1CN(Cc2ccccc2C#N)C[C@H]1C(=O)O | -3.453%
60 | Cc1cccc2[nH]c(C3CCCN(Cc4ccc(CO)o4)C3)nc12 (stereo unspecified) | -5.911%
61 | O=C1CCOC[C@]2(CN(Cc3ccccc3)C[C@H]2c2ccccc2F)N1 | 94.73%
62 | Cc1ccc2c(c1)OCCCC2NCc1nccn1CC(C)C (stereo unspecified) | -15.26%
63 | N#Cc1ccc(N2CCC3(CCCN(c4ccccn4)C3)C2)nc1.O=C(O)C(F)(F)F (stereo unspecified) | -3.068%
64 | CC(=O)N1[C@H](Cn2cncn2)C[C@@H]2CN(Cc3nccs3)CC[C@@H]21 | 4.372%
65 | CCCN(Cc1nccn1C)C(=O)c1cc(C)nc(C)n1 | -2.808%
66 | CC(C)c1nnsc1CN1CCc2[nH]nc(-c3ccc(Cl)cc3)c2C1 | -32.01%
67 | O=C1Nc2ccccc2CC12CCCN2Cc1ccc(C(F)(F)F)cc1 (stereo unspecified) | 105.2%
68 | CSCC(C)N(C)S(=O)(=O)c1ccc(Cl)cc1C#N (stereo unspecified) | -5.71%
69 | c1cnnc(N2CCCC2CNCc2cccs2)c1 (stereo unspecified) | 108.7%

Row | SMILES | Percent Effect
70 | O=C(C1CCOCC1)N1CC[C@@H]2[C@H]1CCC(=O)N2c1ccccc1 | -23.21%
71 | O=C(c1cn(-c2ccccc2)nn1)N1CCCC(n2cccn2)C1 (stereo unspecified) | 123.4%
72 | O=C(O)C(F)(F)F.O=C(O)C(F)(F)F.O=C(O)C(F)(F)F.c1ccc(CN2CCc3c(COCC4CC4)cncc3C2)nc1 | 97.89%
73 | Nc1cc(N2CCCC2c2cnccn2)ncn1 (stereo unspecified) | -4.526%
74 | COc1ccc(CSCC(O)CO)c(Cl)c1 (stereo unspecified) | -5.402%
75 | CC(C)C1SCC(=O)Nc2c1cnn2-c1ccc(Cl)cc1 (stereo unspecified) | 114.3%
76 | CNC(=O)Cc1noc(-c2cc3c(s2)CCCCCC3)n1 | -5.82%
77 | CN(Cc1nccn1C)C(=O)C1COCC(=O)N1Cc1ccccc1 (stereo unspecified) | -8.994%
78 | Cc1noc(C)c1C(=O)N1CCCN(Cc2cscn2)CC1 | 110.4%
79 | Cc1cc(C(=O)N(C)Cc2ccccc2OCC(C)C)cc(=O)[nH]1 | 5.839%
80 | COc1ccccc1CN1C(=O)O[C@@H]2CN(S(=O)(=O)N(C)C)C[C@@H]21 | -2.255%
81 | C=C(C)CN1CCC(NC(=O)NCCc2ccccc2OC)CC1 | 1.808%
82 | CCc1nc(CN2CCC(C(=O)N(C)C)CC2)cs1 | -2.315%
83 | COc1cc2cc(C(=O)N[C@@H](C)C(=O)O)n(C)c2c(OC)c1OC | 6.023%
84 | CN(Cc1cc(-c2ccccc2)no1)C1CCCN(c2cccnn2)C1 (stereo unspecified) | -1.752%
85 | O=C(CN1CCNCC1)N1CC[C@@H](c2ccc3ccccc3c2)[C@H](O)C1 | 6.521%
86 | O=C(O)C(=O)O.c1cncc(-c2noc(C3CN(Cc4cccs4)C3)n2)c1 | 13.98%
87 | Brc1cccc(C2(CNCc3cc[nH]c3)CCOCC2)c1 | -10.11%
88 | CC(=O)N1CCN(C(=O)NCCCN(C(C)C)S(C)(=O)=O)CC1 | -2.467%
89 | O=C(Nc1ccc(-c2ccco2)cc1)C1CCCN(Cc2ccon2)C1 (stereo unspecified) | 13.81%
90 | Cn1nnc2c1C(COCc1ccccn1)CN(C(=O)c1ccsc1)C2.O=C(O)C(F)(F)F (stereo unspecified) | -2.517%
91 | CCOC(=O)NC(CNC(=O)c1ccccn1)CC(C)C (stereo unspecified) | -0.8901%
92 | CCC1CN(C(=O)c2cncc(C)c2)CCC(=O)N1Cc1ccccc1 (stereo unspecified) | -10.11%

Row | SMILES | Percent Effect
93 | CCN(Cc1nc(C(C)C)no1)Cc1cccs1 | 12.81%
94 | CCc1ccc(C(=O)NCc2ccnc(C)n2)cc1 | 0.2592%
95 | Cc1cc(C(=O)N2CCc3ncc(CN4CCCCC4)n3CC2)no1 | -1.928%
96 | COCCN1CCN(C(=O)c2cc(C(C)C)on2)[C@H]2CS(=O)(=O)C[C@H]21 | 8.676%
97 | N#Cc1cccc(N2CCC3(CCC(=O)N(CCCO)C3)CC2)n1 | -9.323%
98 | CC(C1CC1)N(C)Cc1nnc(-c2ccc(Br)s2)o1 (stereo unspecified) | -7.051%
99 | O=C(Nc1nccs1)NC1CCOc2ccccc21 (stereo unspecified) | 5.946%
100 | Cc1nonc1-c1nc(C(C)C)nn1-c1ccc2c(c1)OCO2 | -15.14%
101 | CC(C)(NCc1cccc(C#N)c1)c1ccc2c(c1)OCO2 | 0.8425%
102 | CCn1c(C)nnc1CN(C)C1CCN(Cc2c(C)noc2C)C1 (stereo unspecified) | -8.892%
103 | c1ccc(C2CCCN2C2CCSCC2)nc1 (stereo unspecified) | -12.25%
104 | CN(CCc1ccc2c(c1)CCO2)CC1CCS(=O)(=O)C1 (stereo unspecified) | 6.378%
105 | c1csc(-c2noc(CCCN3CCCC3Cn3cccn3)n2)c1 (stereo unspecified) | -9.384%
106 | COC(=O)c1ccc(Cl)c(NS(=O)(=O)c2cnn(C)c2)c1 | -1.605%
107 | c1ccc(-c2nc(CN3CCOC(Cn4cccn4)C3)cs2)cc1 (stereo unspecified) | -16.04%
108 | CCn1cnnc1CCNC(=O)C1COc2ccc(OC)cc2C1 (stereo unspecified) | 0.6591%
109 | COCC(=O)N1CCCC2(CCN(c3ccccc3)C2=O)C1 (stereo unspecified) | -10.31%
110 | Cc1ncsc1C(=O)NC1CCN(Cc2ccc(C#N)cc2)CC1 | -12.71%
111 | O=C(CCn1cncn1)NCC(c1ccco1)N1CCCCC1 (stereo unspecified) | 106.2%

— ChEMBL document CHEMBL3988442, “University of Dundee, Small-Polar-MMV Screening Library” (2021)
